Inconclusive results are not listed. Active and inactive are the calls of the source. Unless noted, calls follow the shape of the full dose curve.

Assay [1] has as its target Estrogen receptor (Homo sapiens) (UniProt P03372). The assay is described as follows: qHTS assay for small molecule antagonists of estrogen receptor alpha signaling (AID 588513; active = well fitted curve in the direction sought with a large enough effect in the signal ratio, with a control signal flat, not every such curve was filed as active; the % refers to the signal ratio; also: % is scaled to controls: 0 for no effect and ±100 for the full control effect). An outline of the steps: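 Beta-lactamase reporter, antagonist mode, HEK 293 GripTite cells; 0.5nM E2 stimulus, 18 h, 37 C; CCF4 dye 2 h RT; fluorescence. IC50 and efficacy from Hill fits, normalized to E2 and DMSO.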
A general note: In qHTS, concentration-response curves come from the screen itself.

Assay [2] shares this target. Description: qHTS assay for small molecule agonists of estrogen receptor alpha signaling (AID 588514).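 Also: 0% = vehicle only and 100% = reference agonist; nearly all actives have a fitted effect of over 70% in size.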 An outline of the steps:
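EC50 and efficacy came from Hill fits of beta-lactamase reporter signal (CCF4 dye, 2 h at room temperature) scaled between DMSO and 20 nM 17-beta-estradiol. Agonist mode: HEK293 ER-alpha-UAS-bla cells in charcoal/dextran-stripped serum medium, 18 h compound exposure at 37 C.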

Assay [3] concerns the target Peroxisome proliferator-activated receptor delta (Homo sapiens) (UniProt Q03181). Description: qHTS assay for small molecule agonists of peroxisome proliferator-activated receptor delta signaling (AID 588534).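 Also: 0% = DMSO basal wells and 100% = positive control agonist at 10 µM.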 A digest of the protocol: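 Agonist-mode beta-lactamase reporter readout (CCF4 dye, 2 h at RT) after 18 h at 37 °C exposure to a titration; Hill-equation fitting gave EC50 and maximal response.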

The target in assay [4] is Peroxisome proliferator-activated receptor gamma (Homo sapiens) (UniProt P37231). The assay is described as follows: qHTS assay for small molecule agonists of peroxisome proliferator-activated receptor gamma signaling (AID 588536; active = well fitted curve in the direction sought with a large enough effect in the signal ratio, with a control signal flat, not every such curve was filed as active; the % refers to the signal ratio;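 also: 0% = DMSO basal wells and 100% = rosiglitazone at 2 µM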). A digest of the protocol:
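This is an agonist-mode beta-lactamase reporter assay in HEK293 PPAR-gamma-UAS-bla cells with 1% charcoal/dextran FBS. Compound titrations ran 16 h at 37 C before CCF4 detection. EC50 and efficacy are Hill fits scaled to 2 uM rosiglitazone (100%) and DMSO basal.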

The target is the same in assay [5]. Description: qHTS assay for small molecule antagonists of peroxisome proliferator-activated receptor gamma signaling (AID 588537; active = well fitted inhibition curve with a large enough effect in the signal ratio, with a control signal flat, not every such curve was filed as active; the % refers to the signal ratio;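 also: reporter cells co-stimulated with 50 nM rosiglitazone agonist during compound treatment; % of control where 0% means no effect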). A digest of the protocol: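 Compounds are tested as concentration series for inhibition of rosiglitazone-driven (50 nM) reporter expression in GeneBLAzer PPAR-gamma-UAS-bla HEK293 cells. After 16 h at 37 C, CCF4 substrate is added for 2 h at room temperature and blue/green fluorescence is measured.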

For assay [6], the target named is Vitamin D3 receptor (Homo sapiens) (UniProt P11473). Description: qHTS assay for small molecule antagonists of vitamin D receptor signaling (AID 588541).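 Also: receptor activated by calcitriol during compound treatment; series mostly up to about 77 µM; % is scaled to controls: 0 for no effect and ±100 for the full control effect.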 An outline of the steps: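 VDR-UAS-bla HEK293T cells (2000/well, 2% charcoal-stripped FBS) were treated with titrated compounds plus 1-alpha,25-dihydroxyvitamin D3 (50 nM or 3 nM final) for 16 h at 37 C. CCF4 beta-lactamase fluorescence was read; Hill fits gave IC50.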
Chain of Vitamin D3 receptor (Homo sapiens) (P11473 whole entry, looked up): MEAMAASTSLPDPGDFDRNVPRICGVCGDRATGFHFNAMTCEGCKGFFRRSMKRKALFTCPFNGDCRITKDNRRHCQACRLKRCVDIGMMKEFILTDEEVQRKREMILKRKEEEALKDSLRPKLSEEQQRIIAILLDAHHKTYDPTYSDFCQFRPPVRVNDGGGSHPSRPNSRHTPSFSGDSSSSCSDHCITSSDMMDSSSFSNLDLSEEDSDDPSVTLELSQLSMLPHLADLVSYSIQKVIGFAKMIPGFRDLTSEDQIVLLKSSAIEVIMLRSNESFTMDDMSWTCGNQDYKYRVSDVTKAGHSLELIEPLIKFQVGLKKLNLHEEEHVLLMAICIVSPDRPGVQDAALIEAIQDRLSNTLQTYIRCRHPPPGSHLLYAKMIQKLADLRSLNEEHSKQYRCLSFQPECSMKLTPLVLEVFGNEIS

For assay [7] the target is unchanged. The assay is described as follows: qHTS assay for small molecule agonists of vitamin D receptor signaling (AID 588543).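 Also: 0% = DMSO basal and 100% = reference agonist control.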 An outline of the steps:
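β-lactamase reporter, VDR-UAS-bla HEK293T, agonist mode. Cells plated 5 h at 37 °C, compound titration 16 h at 37 °C, CCF4 dye 2 h RT, ratio 460/530 nm. Hill fit → EC50, efficacy vs 50 nM 1α,25-(OH)2D3.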

In assay [8] the target is Retinoic acid receptor RXR-alpha (Homo sapiens) (UniProt P19793). The assay is described as follows: qHTS assay for small molecule agonists of retinoid X receptor alpha signaling (AID 588544). Also: potency is read from the fitted curve at half-maximal effect.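 As to activation: 0% = DMSO basal wells and 100% = reference agonist.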
Chain of Retinoic acid receptor RXR-alpha (Homo sapiens) (P19793 whole entry, looked up): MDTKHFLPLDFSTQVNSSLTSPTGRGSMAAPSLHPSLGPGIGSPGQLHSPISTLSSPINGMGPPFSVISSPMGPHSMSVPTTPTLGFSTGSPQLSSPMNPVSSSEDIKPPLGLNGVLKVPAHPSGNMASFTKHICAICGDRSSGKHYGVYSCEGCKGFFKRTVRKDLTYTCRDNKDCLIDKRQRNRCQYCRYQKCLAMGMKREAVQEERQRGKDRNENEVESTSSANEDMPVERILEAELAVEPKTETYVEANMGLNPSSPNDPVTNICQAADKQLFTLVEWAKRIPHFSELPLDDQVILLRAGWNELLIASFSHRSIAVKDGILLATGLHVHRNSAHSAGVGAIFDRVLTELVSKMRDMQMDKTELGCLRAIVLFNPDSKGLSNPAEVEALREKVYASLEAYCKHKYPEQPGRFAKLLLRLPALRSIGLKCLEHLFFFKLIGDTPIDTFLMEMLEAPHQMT
The target of assay [9] is Thyroid hormone receptor beta (Homo sapiens) (UniProt P10828). The assay is described as follows: qHTS assay for small molecule agonists of thyroid hormone receptor beta signaling (AID 588545). A digest of the protocol: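 In this cell-based screen, titrated compounds act on HEK 293 cells held in medium with 2% charcoal/dextran FBS, NEAA and pyruvate for 18 hrs at 37 C. Responses are expressed relative to T3 (10 nM) as 100% and basal DMSO as 0%.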
Chain of Thyroid hormone receptor beta (Homo sapiens) (P10828 whole entry, looked up): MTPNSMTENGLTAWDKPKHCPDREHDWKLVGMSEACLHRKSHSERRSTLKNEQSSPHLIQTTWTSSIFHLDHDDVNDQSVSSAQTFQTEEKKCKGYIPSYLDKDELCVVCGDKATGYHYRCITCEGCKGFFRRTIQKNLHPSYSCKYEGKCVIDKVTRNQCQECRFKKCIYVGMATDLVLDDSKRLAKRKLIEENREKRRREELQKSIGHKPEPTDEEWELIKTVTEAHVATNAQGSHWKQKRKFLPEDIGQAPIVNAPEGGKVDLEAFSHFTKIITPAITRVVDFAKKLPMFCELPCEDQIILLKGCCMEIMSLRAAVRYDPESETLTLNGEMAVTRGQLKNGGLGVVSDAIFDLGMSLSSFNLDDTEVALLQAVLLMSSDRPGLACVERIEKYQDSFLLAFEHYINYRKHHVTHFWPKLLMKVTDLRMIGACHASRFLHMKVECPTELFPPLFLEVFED

The nature of assay [10]: qHTS assay for small molecule antagonists of retinoid X receptor alpha signaling (AID 588546; active = well fitted inhibition curve with a large enough effect in the signal ratio, with a control signal flat, not every such curve was filed as active; the % refers to the signal ratio;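 also: cells stimulated with 9-cis-retinoic acid as agonist; % is scaled to controls: 0 for no effect and ±100 for the full control effect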). To be noted: HEK293T RXRa-UAS-bla, beta-lactamase ratio, antagonist mode; measured here: W530 green channel, cytotoxicity proxy. An outline of the steps: (§1)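 Beta-lactamase reporter inhibition, read as CCF4 fluorescence ratio (ex 405, em 460/530 nm) after 2 h at RT. HEK293T UAS-bla cells, 2500/well, were stimulated with 9-cis-RA at 500 or 100 nM final alongside test compound for 18 h at 37 C.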

Assay [11] concerns the target Retinoic acid receptor RXR-alpha (Homo sapiens) (UniProt P19793). Described as above. The conditions noted are these: HEK293T RXRa-UAS-bla, beta-lactamase ratio, antagonist mode. A digest of the protocol: as §1
Assay [12] in a line: qHTS assay for small molecule activators of the p53 signaling pathway (AID 651743; active = well fitted activation curve with a large enough effect in the signal ratio, not every such curve was filed as active; the % refers to the signal ratio; also: series mostly up to about 92 µM; % of control where 0% means no effect). The conditions noted are these: HCT-116 p53RE-bla, beta-lactamase FRET ratio, 16 h; activation: stronger effect = higher value. An outline of the steps:
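Agonist-mode quantitative HTS in HCT-116 cells carrying a p53-response-element beta-lactamase reporter; 16 h compound treatment at 37 C, then FRET substrate loading for 2 h at room temperature and fluorescence read.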

The nature of assay [13]: qHTS assay for environmental chemicals that activate the Aryl hydrocarbon Receptor (AhR) signaling pathway (AID 651777; active = well fitted curve in the direction sought with a large enough effect; an effect the other way counts as inactive or inconclusive; also: % of control where 0% means no effect; nearly all actives have a fitted effect of over 15% in size). To be noted: 1A2-DRE human hepatoma cells, luciferase, 24 h; activation: stronger effect = higher value. An outline of the steps: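 Quantitative HTS in stably transfected human liver-derived cells whose luciferase gene sits downstream of the CYP1A2 promoter and dioxin response element. After 24 hr exposure at 37 C, One-Glo luminescence was measured.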

The target of assay [14] is Peroxisome proliferator-activated receptor alpha (Homo sapiens) (UniProt Q07869). Description: qHTS assay for small molecule agonists of the peroxisome proliferator-activated receptor alpha (PPARalpha) signaling pathway (AID 651778; active = well fitted curve in the direction sought with a large enough effect; an effect the other way counts as inactive or inconclusive; also: % of control where 0% means no effect). To be noted: PathHunter PPARalpha complementation, chemiluminescence, 6 h; max response: stronger effect = higher value. A digest of the protocol:
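Cells plated at 2,000/well and held overnight at 37 C, 5% CO2, then compound added by pin tool for 6 hr; after PathHunter detection reagent and 60 min at room temperature, chemiluminescence from enzyme complementation was read.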

Assay [15] in a line: qHTS assay for small molecule agonists of the antioxidant response element (ARE) signaling pathway measured by Nrf2-dependant transcriptional activity (AID 720636; active = well fitted curve in the direction sought with a large enough effect in the repeat runs; an effect the other way counts as inactive or inconclusive; also: % of control where 0% means no effect). A digest of the protocol: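 Quantitative HTS format in HepG2 cells stably expressing an ARE-luciferase reporter; 16 hr compound treatment at 37 C, luciferase signal detected with ONE-Glo.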
The nature of assay [16]: qHTS assay for small molecule agonists of the antioxidant response element (ARE) signaling pathway measured by Nrf2-dependant transcriptional activity - cell viability counter screen (AID 720653; active = well fitted curve in the direction sought with a large enough effect in the repeat runs; an effect the other way counts as inactive or inconclusive; also: % is scaled to controls: 0 for no effect and ±100 for the full control effect). To be noted: ARE-bla HepG2 viability, CellTiter-Glo ATP luminescence, 16 h; max response: stronger effect = lower value. A digest of the protocol:
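ARE-bla HepG2 cells (2,000/well) rested 5 hrs at 37C/5% CO2, then exposed to compounds in DMSO for 16 hrs. Viability was read in the same wells as intracellular ATP by luminescence, 30 min at room temperature after reagent addition.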

Assay [17] in a line: qHTS assay for cell viability of HEK293 cells (AID 743288; active = well fitted curve in the direction sought with a large enough effect; an effect the other way counts as inactive or inconclusive; also: % is scaled to controls: 0 for no effect and ±100 for the full control effect; nearly all actives have a fitted effect of over 50% in size). To be noted: ATP luminescence (CellTiter-Glo), 18 h; max response: stronger effect = lower value. A digest of the protocol: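 ATP luminescence (CellTiter-Glo) reports metabolically competent cell number after parental HEK293 cells, 2,000/well, were treated with DMSO-dissolved compounds for 18 h at 37 C; reagent incubation 30 min, room temperature.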

The nature of assay [18]: qHTS assay for cell viability of the p53RE-bla HCT-116 cell line (AID 743292; active = well fitted curve in the direction sought with a large enough effect; an effect the other way counts as inactive or inconclusive; also: % is scaled to controls: 0 for no effect and ±100 for the full control effect; nearly all actives have a fitted effect of over 55% in size). An outline of the steps:
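Viability of compound-treated p53RE-bla HCT-116 cells is taken from ATP-dependent luciferase luminescence. Treatment lasts 16 h at 37 C after a 5 h settling period; detection follows 30 min at room temperature.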

Assay [19] addresses Nuclear receptor subfamily 1 group I member 2 (Rattus norvegicus) (UniProt Q9R1A7). Description: qHTS assay for small molecule activators of the rat pregnane X receptor (rPXR) signaling pathway (AID 651751; call rule not given here; also: 0% is about no effect). The conditions noted are these: rPXR reporter cells, luciferase (One-Glo), 24 h.
The target of assay [20] is Thyroid hormone receptor beta (Homo sapiens) (UniProt P10828). The assay is described as follows: qHTS assay for small molecule antagonists of thyroid hormone receptor beta signaling (AID 588547; active = well fitted inhibition curve with a large enough effect in the signal ratio, with a control signal flat, not every such curve was filed as active; the % refers to the signal ratio). To be noted: TR-UAS-bla HEK293, beta-lactamase ratio, antagonist mode, 18 h. An outline of the steps:
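TR-UAS-bla GripTite HEK293 cells in 2% charcoal/dextran FBS medium were preincubated 4 h at 37 C, given compound (0.59 nM to 92 uM) plus 0.4 nM T3 (final) for 18 h, then CCF4 for 2 h at RT; Hill fit gave IC50.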

Chain of Peroxisome proliferator-activated receptor gamma (Homo sapiens) (P37231 whole entry, looked up): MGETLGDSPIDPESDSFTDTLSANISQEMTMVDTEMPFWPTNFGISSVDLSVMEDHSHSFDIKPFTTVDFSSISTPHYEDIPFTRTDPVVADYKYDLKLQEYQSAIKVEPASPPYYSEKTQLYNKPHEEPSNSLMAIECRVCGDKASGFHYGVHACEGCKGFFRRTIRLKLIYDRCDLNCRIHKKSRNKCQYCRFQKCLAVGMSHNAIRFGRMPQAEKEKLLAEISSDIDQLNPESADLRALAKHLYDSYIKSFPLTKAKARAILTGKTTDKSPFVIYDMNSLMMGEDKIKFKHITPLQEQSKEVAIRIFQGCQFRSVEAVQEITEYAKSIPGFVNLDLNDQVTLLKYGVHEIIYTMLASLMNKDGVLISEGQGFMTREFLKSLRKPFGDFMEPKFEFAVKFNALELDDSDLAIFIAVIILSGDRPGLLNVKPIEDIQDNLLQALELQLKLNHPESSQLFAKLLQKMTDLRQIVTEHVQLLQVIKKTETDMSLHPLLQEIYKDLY
Chain of Estrogen receptor (Homo sapiens) (P03372 whole entry, looked up): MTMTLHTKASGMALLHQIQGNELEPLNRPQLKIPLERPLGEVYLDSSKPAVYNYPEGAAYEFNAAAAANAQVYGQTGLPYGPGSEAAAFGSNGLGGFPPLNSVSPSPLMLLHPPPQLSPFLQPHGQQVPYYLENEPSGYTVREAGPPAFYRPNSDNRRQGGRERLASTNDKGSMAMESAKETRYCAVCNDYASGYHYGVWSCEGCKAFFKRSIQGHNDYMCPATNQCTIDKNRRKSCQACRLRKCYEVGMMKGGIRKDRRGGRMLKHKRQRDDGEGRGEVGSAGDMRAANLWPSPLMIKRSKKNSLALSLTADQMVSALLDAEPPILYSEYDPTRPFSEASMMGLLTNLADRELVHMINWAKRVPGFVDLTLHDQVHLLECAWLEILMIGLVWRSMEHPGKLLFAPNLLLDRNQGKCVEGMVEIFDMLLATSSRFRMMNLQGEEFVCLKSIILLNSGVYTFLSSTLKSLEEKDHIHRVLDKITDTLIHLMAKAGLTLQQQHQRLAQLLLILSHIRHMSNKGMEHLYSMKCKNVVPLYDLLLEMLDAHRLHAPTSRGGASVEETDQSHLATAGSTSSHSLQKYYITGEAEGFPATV
Chain of Peroxisome proliferator-activated receptor alpha (Homo sapiens) (Q07869 whole entry, looked up): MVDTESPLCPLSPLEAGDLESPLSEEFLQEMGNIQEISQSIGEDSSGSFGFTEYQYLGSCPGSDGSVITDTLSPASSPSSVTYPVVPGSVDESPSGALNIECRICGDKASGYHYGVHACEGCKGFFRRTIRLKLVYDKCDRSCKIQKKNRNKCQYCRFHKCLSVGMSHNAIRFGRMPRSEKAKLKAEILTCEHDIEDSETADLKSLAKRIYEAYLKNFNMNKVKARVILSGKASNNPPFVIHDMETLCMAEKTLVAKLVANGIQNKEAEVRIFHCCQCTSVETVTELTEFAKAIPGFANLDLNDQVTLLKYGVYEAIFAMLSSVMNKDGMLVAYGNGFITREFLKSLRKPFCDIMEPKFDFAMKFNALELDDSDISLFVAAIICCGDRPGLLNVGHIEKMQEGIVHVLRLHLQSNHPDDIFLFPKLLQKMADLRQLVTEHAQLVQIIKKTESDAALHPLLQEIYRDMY
Chain of Peroxisome proliferator-activated receptor delta (Homo sapiens) (Q03181 whole entry, looked up): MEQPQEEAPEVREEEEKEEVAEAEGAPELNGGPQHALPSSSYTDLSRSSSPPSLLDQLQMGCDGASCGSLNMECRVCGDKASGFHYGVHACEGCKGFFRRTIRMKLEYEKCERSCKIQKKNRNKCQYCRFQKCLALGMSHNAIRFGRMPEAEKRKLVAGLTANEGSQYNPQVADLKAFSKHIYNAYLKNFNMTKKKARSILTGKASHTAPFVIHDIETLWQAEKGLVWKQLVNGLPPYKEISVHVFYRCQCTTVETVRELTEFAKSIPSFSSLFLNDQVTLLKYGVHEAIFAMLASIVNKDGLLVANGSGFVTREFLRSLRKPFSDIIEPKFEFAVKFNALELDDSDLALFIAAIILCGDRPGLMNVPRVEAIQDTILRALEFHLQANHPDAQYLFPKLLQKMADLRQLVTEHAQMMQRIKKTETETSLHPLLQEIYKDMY
Chain of Nuclear receptor subfamily 1 group I member 2 (Rattus norvegicus) (Q9R1A7 whole entry, looked up): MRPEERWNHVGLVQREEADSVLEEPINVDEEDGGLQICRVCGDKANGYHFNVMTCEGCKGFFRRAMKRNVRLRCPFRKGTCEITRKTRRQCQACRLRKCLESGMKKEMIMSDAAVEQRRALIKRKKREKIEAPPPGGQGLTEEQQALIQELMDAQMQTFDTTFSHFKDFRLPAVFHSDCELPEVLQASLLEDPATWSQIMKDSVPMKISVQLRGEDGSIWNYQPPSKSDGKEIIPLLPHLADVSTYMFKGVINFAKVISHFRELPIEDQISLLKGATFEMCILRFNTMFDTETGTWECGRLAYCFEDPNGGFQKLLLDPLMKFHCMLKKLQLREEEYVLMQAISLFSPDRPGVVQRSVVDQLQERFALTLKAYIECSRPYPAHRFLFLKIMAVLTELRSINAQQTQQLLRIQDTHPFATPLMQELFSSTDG

With `C=C(C)CN(CC)c1c([N+](=O)[O-])cc(C(F)(F)F)cc1[N+](=O)[O-]`, the Potency result in assay [1], in [2], in assay [4], in [5], in assay [6] and in assay [8] was “inactive” throughout. Moreover, the Potency entry in [9], in assay [15] and in assay [18] was “inactive” each time. The result in [3] and in assay [7] was inactive. The max response is -6.07% in [10]; 1.05% (inactive) in assay [11]; 0.658% (inactive) in [14]; 5.45% (inactive) in assay [16]; -3.14% (inactive) in [17]. Further, the activation in assay [12] is 0.904% (inactive); in assay [13], 1.28% (inactive).

`COc1nc(C)nc(NC(=O)NS(=O)(=O)c2ccccc2Cl)n1`: the Potency result in [1], in [2], in assay [4], in [5], in [6] and in [8] was “inactive” throughout. For the same compound, the Potency result in assay [9], in assay [15] and in assay [18] was “inactive” in each case. In addition, the call in assay [7] was inactive. The max response in assay [10] was -9.33%; in [11] it was -1.72% (inactive); in [14], -1.56% (inactive); in assay [16], -0.816% (inactive); in [17], -13% (inactive); in [19] it was -1.17% (inactive). The figures for the activation in assay [12] and in assay [13] were -1.02% (inactive) and 1.34% (inactive), respectively.

For `CCOP(=O)(OCC)SCCSCC`, the Potency entry in assay [1], in assay [2], in assay [4], in assay [5], in [6] and in assay [9] was “inactive” each time. In assay [18], the Potency entry was “inactive”. The Potency in assay [8] is 44.7 µM (active). For the same compound, the max response was -5.85% in assay [10]; 3.44% (inactive) in assay [11]; -1.58% (inactive) in [14]; 12.9% (inactive) in assay [16]; -2.44% (inactive) in assay [17]; 3.51% (inactive) in [19]. Moreover, the activity change % (negative = inhibition) in [20] is -4.38% (inactive). Further, the results for the activation in [12] and in assay [13] were 1.72% (inactive) and 1.43% (inactive), respectively.

As for `Brc1c(Br)c(Br)c(Br)c(Br)c1Br`, the Potency entry in [1], in assay [2], in assay [4], in assay [5], in [8] and in assay [9] was “inactive” throughout. In addition, the Potency result in [15] and in [18] was “inactive” in each case. The outcome in [3] was inactive. Besides, the max response in [10] was -6.9%; in assay [11], 0.275% (inactive); in [14], -0.494% (inactive); in assay [16], 3.38% (inactive); in assay [17] it was -0.224% (inactive); in assay [19], 0.884% (inactive). Further, the activation is 2.23% (inactive) in assay [12] and 2.18% (inactive) in assay [13].

Regarding `C=CC(=O)OCCCCCC(C)C`, the Potency result in [1], in assay [4], in [6], in [9], in [15] and in assay [18] was “inactive” throughout. The compound was classed as inactive in assay [3] and in assay [7]. The Potency in assay [8] is 31.6 µM (active). Further, the max response is -15.4% in assay [10]; -5.23% (inactive) in assay [11]; -1.09% (inactive) in [14]; 8.44% (inactive) in assay [16]; 4.71% (inactive) in [17]; 0.944% (inactive) in assay [19]. Further, the activation in [12] was -4.19% (inactive); in assay [13], -0.0847% (inactive).

Values taken from PubChem BioAssay (NCATS).
